# Compound activity deposited in PubChem BioAssay by several laboratories.
# PDI turbidity: inhibitors of human PDI, primary screen, biochemical, turbidity, single point, plate reader | PDI insulin aggregation turbidity, A650, 90 min | Protein disulfide-isomerase (Homo sapiens), P07237 | inhibition, % at 10 µM | 350,000 compounds, 0.052% hits | AID 588391, 2011;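 active means mean inhibition across replicates of 30% or more, whatever share of single replicates reach that level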
# ERp5 block: inhibitors of ERp5-driven insulin aggregation, primary screen, biochemical, turbidity, absorbance 650 nm, single point. Protein disulfide-isomerase A6 (Homo sapiens), Q15084. AID 651711, 2012. 350,000 compounds, 0.05% hits. inhibition, % at 9.99 µM. 90 min;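 active means mean replicate inhibition above about 25%, with every replicate also reaching it, limit read from the data, passing the limit was not always enough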
# NRP1-CendR mod: modulators of CendR peptide binding to NRP-1, primary screen, biochemical, fluorescence polarization, uHTS; Neuropilin-1 (Homo sapiens), O14786; FAM-RPARPAR peptide binding to NRP-1; inhibition, % at 25 µM; 360,000 compounds, 0.85% hits; AID 602438, 2012;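 active means inhibition or corrected inhibition above about 18%, plus a signal ratio from 0.5 to 1.5, limit read from the data, passing the limit was not always enough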
# ALR inh: inhibitors of human ALR sulfhydryl oxidase, primary screen, biochemical, H2O2 detection, HRP-luminol luminescence, single point | FAD-linked sulfhydryl oxidase ALR (Homo sapiens), P55789 | purified ALR, DTT oxidation | inhibition, % (concentration not given with the values) | 290,000 compounds, 3.8% hits;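 active means mean replicate inhibition above about 79%, with every replicate also reaching it, limit read from the data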
# Target sequence (P55789 whole entry, looked up): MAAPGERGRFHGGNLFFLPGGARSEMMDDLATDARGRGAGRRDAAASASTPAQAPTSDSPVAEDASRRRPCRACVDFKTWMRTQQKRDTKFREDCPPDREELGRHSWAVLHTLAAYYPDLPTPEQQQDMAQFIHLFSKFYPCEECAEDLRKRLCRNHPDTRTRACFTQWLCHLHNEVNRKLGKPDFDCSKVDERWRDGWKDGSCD
# ARNT-TACC3 inh: disruptors of ARNT/TACC3 protein interaction, primary screen, biochemical, AlphaScreen, single concentration. Transforming acidic coiled-coil-containing protein 3 (Homo sapiens), Q9Y6A5. AlphaScreen His-ARNT PAS-B/GST-TACC3 binding, luminescence; TACC3 fragment carries E629A point mutation. inhibition, % at 9.99 µM. 390,000 compounds, 0.66% hits. AID 623870, 2012;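 active means mean inhibition of replicates at least 50% and at least half of replicates each reaching 50%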;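 further: 0% = complete ARNT plus TACC3 wells and 100% = ARNT alone without TACC3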
# PglD inh: C. jejuni PglD acetyltransferase inhibitors, primary screen, biochemical, DTNB colorimetric, single point; inhibition, % at 12.5 µM; 360,000 compounds, 0.098% hits; purified PglD enzyme, DTNB colorimetric CoA detection; in the data active means inhibition above about 16%, passing the limit was not always enough
# * hit, by the source's call; x = not tested or not shown. The full list was thinned out, with hits kept by preference.
SMILES,PDI turbidity,ERp5 block,NRP1-CendR mod,ALR inh,ARNT-TACC3 inh,PglD inh
COc1ccc(-c2cc(N)n(S(=O)(=O)c3c(F)c(F)c(F)c(F)c3F)n2)cc1OC,4,-1,26*,30,43,0
Cc1ccc(NC2=CC(=O)C(=O)c3ccccc32)cc1,-5,x,3,-35,5,-4
CN1C(=O)c2cc(NC(=O)c3ccc(C(F)(F)F)cc3)ccc2OC[C@@H]2O[C@@H](CC(=O)NC3Cc4ccccc4C3)CC[C@H]21,x,-1,x,x,-7,-1
C[C@H](CO)N1C[C@H](C)[C@@H](CN(C)Cc2ccc3c(c2)OCO3)Oc2ccc(NS(=O)(=O)c3cn(C)cn3)cc2C1=O,x,20,x,x,0,2
Fc1ccc(-c2ncc3ccccn23)cc1,-4,6,-7,x,-19,x
CC(Cl)C(=O)NNc1cccc(Cl)n1 (centres undefined),1,x,3,97*,-6,-9
Cc1nn(Cc2cccc(C(=O)NN)c2)c(C)c1Cl,-1,-4,-11,97*,-3,-2
O=C(C[C@@H]1CC[C@@H](NC(=O)c2ccncc2)[C@H](CO)O1)Nc1ccccc1,x,-10,x,x,-20,-5
CN1C(=O)c2cc(NS(=O)(=O)c3ccc(Cl)cc3)ccc2OC[C@@H]2O[C@@H](CC(=O)N3CCc4ccccc4C3)CC[C@H]21,x,-3,x,x,5,2
COc1ccccc1CN1CC[C@H]2[C@H](CO)Nc3ccc(-c4ccc(C(=O)N(C)C)cc4)cc3[C@H]21,x,-4,x,x,-4,10
N#Cc1cccc(NC(=O)CSc2sc3c(O)cc(=O)[nH]c3c2C#N)c1,-2,4,-72,99*,0,0
CC(NC(=O)CCNC(=O)N1CCn2c1nc1ccccc12)c1ccccc1 (centres undefined),2,-3,-6,97*,9,2
COc1ccc(C2C(C(C)=O)=C(O)C(=O)N2c2ccc(O)cc2)cc1 (centres undefined),-12,7,-3,88*,-4,-16
O=c1c(OC2OC(CO)C(O)C(O)C2O)c(-c2ccc(O)c(O)c2)oc2cc(O)cc(O)c12 (centres undefined),54*,2,-38,99*,10,-6
COc1ccc(-c2nnc(NC(=O)C3CCCN3S(=O)(=O)c3cccs3)o2)cc1 (centres undefined),-4,10,10,x,24,3
C[C@H]1CN([C@@H](C)CO)C(=O)CCCn2cc(nn2)CO[C@@H]1CN(C)Cc1cccc(C(F)(F)F)c1,x,44*,x,x,-2,-3
Cn1c(SCc2cccnc2)nc2c(c1=O)SCC2,2,6,-10,99*,0,x
Cc1ccc(C2C(C(=O)c3cc4ccccc4o3)=C(O)C(=O)N2c2cc(C)on2)cc1 (centres undefined),-9,-9,-12,98*,-6,8
O=C(NCc1ccncc1)C(=O)NCC(c1ccco1)N1CCN(c2ccc(F)cc2)CC1 (centres undefined),-30,x,3,94*,-9,-4
COC(=O)C(C)Oc1ccc(-c2nccc(-c3cccs3)n2)cc1 (centres undefined),0,x,5,1,-5,2
Cc1ccc(C(=O)OCC(=O)Nc2ccc(N3CCOCC3)cc2)cc1,1,3,-6,x,1,-1
C[C@H](CO)N1C[C@H](C)[C@H](CN(C)C(=O)Nc2ccccc2)Oc2ccc(NC(=O)C3CCCCC3)cc2C1=O,x,-1,x,x,-5,0
N#CC1=C(N)Oc2n[nH]c(-c3ccc(F)cc3)c2C1c1cccnc1 (centres undefined),-16,x,7,x,0,-2
CO[C@H]1CN(C)C(=O)c2ccc(NS(=O)(=O)c3cn(C)cn3)cc2OC[C@H](C)N(CCC(F)(F)F)C[C@@H]1C,x,10,x,x,x,x
O=C(NNC(=S)NC(=O)c1ccccc1)c1cccnc1,-2,2,-8,98*,17,-2
COc1cc(C2C(C(C)=O)=C(O)C(=O)N2CCc2c[nH]c3ccccc23)ccc1O (centres undefined),41*,x,2,31,6,-1
